Test results: the supplement of paper PMC11732987, “Enantioselective OTUD7B fragment discovery through chemoproteomics screening and high-throughput optimisation” (Communications Chemistry, 2025)

Assays:
Experiment in all cases: log2 ratio of Biotin-Ahx-Ub-VS probe labelling (fragment/DMSO); higher = less target engagement (more negative = stronger competition), active = hit call of the paper (q ≤ 0.05, log2 ratio ≤ -1)
Settings in all cases: compound concentration: 200 uM; treatment time: 3 h
[1] = molecular target: USP34 (UniProt Q70CQ2)
Summary of the method: (§1)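 The table lists average log2 ratios of fragment over vehicle, from an unpaired t-test on global-median-normalised Spectronaut label-free quantities. Proteins with ≥2 unique peptides were used. Samples were HEK293T lysate (495 µg) treated in triplicate with fragment at 200 µM or vehicle for 3 h, then with Biotin-Ahx-Ub-VS (0.5 µM final) for 1 h, with labelled DUBs NeutrAvidin-enriched and run by diaPASEF LC-MS/MS.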

[2] = molecular target: T1, USP36 (UniProt Q9P275)
T1 sequence (whole entry): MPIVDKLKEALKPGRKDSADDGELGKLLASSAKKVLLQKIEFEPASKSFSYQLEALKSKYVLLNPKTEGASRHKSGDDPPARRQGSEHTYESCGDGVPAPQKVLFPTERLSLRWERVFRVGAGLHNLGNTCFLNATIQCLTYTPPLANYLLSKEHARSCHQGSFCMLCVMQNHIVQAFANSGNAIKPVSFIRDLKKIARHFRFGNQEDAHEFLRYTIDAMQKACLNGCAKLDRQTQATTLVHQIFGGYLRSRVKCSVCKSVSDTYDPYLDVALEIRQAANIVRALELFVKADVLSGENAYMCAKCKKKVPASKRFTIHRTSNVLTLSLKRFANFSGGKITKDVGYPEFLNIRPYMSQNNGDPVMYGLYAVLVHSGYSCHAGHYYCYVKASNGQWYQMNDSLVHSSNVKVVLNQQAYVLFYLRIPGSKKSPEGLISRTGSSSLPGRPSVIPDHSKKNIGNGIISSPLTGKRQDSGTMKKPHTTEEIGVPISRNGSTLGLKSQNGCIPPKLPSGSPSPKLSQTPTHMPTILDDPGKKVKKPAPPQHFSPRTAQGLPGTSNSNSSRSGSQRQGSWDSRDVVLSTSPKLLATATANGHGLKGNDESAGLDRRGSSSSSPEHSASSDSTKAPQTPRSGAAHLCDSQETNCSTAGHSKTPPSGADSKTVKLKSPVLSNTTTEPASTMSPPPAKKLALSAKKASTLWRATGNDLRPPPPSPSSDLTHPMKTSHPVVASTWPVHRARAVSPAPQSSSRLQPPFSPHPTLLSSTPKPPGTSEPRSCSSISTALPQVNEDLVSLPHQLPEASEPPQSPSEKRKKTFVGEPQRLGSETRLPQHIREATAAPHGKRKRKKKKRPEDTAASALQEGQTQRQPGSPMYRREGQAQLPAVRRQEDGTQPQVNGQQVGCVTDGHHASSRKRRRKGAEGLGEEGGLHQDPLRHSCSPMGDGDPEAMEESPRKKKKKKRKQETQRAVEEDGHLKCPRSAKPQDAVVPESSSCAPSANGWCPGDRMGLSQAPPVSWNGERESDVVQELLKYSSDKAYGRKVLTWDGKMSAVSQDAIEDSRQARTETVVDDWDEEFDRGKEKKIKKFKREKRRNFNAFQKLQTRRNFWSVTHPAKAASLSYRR
Summary of the method: as §1

[3] = molecular target: T2, USP38 (UniProt Q8NB14)
T2 sequence (whole entry): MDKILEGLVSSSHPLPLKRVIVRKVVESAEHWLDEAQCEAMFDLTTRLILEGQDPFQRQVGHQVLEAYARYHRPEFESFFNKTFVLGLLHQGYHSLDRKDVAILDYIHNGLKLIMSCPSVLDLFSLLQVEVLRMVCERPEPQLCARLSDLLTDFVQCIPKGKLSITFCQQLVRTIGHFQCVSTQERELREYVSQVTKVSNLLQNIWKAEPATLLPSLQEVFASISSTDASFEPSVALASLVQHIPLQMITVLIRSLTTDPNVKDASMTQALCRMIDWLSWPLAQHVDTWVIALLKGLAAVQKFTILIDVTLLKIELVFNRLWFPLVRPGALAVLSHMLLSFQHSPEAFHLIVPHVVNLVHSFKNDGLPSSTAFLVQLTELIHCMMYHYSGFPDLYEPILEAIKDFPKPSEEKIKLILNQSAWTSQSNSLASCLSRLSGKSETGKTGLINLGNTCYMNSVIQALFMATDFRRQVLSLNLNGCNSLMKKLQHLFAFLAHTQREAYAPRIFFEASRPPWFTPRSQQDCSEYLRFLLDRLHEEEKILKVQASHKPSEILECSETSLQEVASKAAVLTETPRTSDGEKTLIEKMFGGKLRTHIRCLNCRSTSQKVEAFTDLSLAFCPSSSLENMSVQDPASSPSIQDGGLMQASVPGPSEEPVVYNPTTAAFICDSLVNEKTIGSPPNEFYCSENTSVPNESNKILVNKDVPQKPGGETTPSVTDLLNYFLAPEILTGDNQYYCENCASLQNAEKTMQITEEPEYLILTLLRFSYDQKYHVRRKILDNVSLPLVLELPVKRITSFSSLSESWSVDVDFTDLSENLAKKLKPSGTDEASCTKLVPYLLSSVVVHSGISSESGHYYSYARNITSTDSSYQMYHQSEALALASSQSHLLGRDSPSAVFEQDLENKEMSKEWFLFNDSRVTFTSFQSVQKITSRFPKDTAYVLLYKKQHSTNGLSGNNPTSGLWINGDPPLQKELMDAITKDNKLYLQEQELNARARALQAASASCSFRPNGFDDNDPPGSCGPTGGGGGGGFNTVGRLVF
Summary of the method: as §1

[4] = molecular target: T3, USP39 (UniProt Q53GS9)
T3 sequence (whole entry): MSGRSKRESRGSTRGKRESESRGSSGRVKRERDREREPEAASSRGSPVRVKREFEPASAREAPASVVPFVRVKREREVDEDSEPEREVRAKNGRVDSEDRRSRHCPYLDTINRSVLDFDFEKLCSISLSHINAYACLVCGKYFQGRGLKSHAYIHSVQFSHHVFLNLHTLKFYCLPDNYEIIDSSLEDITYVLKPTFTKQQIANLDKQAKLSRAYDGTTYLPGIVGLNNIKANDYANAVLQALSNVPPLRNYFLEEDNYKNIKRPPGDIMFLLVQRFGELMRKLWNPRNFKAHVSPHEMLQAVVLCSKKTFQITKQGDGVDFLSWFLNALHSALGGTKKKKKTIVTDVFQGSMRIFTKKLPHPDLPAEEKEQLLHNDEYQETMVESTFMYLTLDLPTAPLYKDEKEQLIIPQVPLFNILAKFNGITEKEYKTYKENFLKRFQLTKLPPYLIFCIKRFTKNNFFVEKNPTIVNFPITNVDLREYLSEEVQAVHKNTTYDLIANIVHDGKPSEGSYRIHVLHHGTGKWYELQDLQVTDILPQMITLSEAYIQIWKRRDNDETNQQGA
Summary of the method: as §1

[5] = molecular target: T4, USP4 (UniProt Q13107)
T4 sequence (whole entry): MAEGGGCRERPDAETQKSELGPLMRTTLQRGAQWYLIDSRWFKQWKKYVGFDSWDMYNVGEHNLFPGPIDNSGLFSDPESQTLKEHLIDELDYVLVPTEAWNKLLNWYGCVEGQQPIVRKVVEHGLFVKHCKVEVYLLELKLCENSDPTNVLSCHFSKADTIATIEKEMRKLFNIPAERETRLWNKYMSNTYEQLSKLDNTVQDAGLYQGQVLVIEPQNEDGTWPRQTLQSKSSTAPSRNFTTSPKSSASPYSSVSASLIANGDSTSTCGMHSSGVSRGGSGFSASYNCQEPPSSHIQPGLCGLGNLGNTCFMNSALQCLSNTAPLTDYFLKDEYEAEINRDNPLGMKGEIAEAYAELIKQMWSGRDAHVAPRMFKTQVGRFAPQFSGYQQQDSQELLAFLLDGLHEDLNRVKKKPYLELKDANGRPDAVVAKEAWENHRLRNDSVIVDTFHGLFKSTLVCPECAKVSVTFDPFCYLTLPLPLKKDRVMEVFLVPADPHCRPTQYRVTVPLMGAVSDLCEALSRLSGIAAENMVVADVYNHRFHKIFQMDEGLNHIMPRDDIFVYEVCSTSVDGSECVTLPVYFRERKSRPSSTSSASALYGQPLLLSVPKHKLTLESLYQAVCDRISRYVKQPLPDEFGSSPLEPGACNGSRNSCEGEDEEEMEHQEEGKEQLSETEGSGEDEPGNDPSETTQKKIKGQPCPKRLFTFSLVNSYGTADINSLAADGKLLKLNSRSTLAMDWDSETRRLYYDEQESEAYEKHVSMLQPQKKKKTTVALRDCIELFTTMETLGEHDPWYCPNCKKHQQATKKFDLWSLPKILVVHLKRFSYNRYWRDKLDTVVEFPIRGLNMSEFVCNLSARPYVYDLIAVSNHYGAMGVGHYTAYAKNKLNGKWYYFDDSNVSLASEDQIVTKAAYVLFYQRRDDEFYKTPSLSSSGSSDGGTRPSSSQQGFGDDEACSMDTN
Summary of the method: as §1

Measured: log2 ratio of Biotin-Ahx-Ub-VS probe labelling

Chain of USP34 (Q70CQ2 whole entry, the tested form may be a part): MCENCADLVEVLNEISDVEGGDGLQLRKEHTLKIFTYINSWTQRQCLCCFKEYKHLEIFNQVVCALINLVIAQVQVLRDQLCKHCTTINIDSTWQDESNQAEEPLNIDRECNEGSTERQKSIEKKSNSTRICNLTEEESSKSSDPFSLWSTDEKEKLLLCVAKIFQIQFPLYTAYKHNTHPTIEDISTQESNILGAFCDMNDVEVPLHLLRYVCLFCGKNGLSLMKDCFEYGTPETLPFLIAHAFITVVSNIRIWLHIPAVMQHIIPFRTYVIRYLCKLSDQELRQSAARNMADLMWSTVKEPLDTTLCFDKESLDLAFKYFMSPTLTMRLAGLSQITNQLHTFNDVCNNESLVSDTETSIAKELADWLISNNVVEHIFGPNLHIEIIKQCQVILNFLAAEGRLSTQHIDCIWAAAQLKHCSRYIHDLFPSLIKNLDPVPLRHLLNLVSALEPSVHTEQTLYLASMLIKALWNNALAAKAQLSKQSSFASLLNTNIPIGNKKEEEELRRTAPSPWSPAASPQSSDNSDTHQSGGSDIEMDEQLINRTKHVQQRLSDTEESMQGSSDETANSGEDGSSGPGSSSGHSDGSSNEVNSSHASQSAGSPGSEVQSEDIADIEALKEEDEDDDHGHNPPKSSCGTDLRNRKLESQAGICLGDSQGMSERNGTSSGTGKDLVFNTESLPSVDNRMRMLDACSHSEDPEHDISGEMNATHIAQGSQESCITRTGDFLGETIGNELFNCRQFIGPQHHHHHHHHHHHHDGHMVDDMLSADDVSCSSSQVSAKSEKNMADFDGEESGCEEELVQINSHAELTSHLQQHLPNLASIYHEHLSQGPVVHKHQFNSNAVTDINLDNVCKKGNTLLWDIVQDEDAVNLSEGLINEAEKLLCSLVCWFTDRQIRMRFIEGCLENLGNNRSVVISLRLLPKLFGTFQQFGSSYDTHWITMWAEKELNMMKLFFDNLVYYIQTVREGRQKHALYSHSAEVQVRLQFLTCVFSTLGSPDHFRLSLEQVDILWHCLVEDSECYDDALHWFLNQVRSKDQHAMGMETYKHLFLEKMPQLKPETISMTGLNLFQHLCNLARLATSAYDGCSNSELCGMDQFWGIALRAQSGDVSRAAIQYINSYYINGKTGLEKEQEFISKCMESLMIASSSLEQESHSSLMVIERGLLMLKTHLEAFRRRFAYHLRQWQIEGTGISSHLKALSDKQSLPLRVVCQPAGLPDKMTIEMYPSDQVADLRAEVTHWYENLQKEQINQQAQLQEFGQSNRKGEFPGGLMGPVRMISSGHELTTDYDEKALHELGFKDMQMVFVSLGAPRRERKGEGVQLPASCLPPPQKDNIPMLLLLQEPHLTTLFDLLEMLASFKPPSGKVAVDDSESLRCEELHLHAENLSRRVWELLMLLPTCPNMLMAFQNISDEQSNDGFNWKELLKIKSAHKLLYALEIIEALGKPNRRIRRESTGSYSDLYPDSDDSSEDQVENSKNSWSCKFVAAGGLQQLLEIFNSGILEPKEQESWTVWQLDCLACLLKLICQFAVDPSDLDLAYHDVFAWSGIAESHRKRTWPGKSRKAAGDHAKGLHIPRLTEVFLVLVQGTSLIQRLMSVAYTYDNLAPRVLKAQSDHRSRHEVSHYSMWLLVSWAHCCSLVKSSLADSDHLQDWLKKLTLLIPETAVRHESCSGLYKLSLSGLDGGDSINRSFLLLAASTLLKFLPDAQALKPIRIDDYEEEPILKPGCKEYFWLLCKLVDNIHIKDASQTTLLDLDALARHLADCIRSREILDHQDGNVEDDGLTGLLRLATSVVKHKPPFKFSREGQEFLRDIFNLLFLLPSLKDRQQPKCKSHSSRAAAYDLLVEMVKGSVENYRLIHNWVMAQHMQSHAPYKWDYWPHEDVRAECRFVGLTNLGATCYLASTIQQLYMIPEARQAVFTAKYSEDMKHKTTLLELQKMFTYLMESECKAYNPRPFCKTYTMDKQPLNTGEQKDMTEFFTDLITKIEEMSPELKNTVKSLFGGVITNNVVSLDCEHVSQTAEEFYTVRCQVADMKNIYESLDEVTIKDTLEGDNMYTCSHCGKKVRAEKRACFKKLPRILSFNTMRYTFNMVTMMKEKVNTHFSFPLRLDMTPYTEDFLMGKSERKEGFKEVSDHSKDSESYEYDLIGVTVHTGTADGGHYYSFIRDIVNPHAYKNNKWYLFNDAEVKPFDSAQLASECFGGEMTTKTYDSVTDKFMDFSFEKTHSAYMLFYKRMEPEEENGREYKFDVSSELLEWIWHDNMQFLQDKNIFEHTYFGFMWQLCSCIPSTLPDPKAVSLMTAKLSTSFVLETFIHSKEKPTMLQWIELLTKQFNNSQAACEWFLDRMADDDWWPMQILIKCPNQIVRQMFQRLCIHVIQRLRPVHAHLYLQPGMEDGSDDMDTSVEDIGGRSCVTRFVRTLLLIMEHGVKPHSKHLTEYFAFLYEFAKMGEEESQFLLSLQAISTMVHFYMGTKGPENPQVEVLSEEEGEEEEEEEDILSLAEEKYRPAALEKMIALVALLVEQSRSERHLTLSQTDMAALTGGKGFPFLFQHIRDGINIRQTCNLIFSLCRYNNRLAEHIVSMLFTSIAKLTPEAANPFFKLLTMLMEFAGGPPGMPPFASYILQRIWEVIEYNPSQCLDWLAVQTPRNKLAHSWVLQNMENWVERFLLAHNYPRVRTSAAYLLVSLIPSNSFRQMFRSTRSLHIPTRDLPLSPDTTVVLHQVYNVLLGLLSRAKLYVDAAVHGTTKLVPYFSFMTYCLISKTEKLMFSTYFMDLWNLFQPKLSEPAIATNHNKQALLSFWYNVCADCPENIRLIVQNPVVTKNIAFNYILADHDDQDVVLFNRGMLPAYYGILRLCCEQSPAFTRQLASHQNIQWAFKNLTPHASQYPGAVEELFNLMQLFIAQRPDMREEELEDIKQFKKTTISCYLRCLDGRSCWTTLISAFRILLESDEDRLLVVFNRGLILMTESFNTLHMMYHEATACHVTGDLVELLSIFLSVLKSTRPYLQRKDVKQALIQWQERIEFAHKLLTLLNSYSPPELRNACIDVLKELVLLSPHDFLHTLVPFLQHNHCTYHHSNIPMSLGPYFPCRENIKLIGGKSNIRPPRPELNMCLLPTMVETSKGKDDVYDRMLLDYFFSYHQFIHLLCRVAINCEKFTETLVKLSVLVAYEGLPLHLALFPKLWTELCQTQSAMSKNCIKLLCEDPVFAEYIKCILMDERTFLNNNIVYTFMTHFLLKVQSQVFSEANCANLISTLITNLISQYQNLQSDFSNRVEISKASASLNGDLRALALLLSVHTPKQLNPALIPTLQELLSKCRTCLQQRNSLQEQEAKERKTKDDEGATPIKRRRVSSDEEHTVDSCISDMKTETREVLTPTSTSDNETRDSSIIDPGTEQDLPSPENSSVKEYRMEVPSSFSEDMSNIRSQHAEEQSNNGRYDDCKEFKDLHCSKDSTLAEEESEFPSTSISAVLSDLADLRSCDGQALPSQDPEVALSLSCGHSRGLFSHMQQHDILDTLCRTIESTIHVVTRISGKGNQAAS

O=C(CCl)N1CCC(C(O)c2ccc(F)cc2)CC1 (stereo not given)
inactive: [1] -0.0791 | [2] 0.299 | [3] 0.282 | [4] 0.453 | [5] 0.032
